# The supplement of paper PMC8007513
# Counter-ions that a name gives are not always drawn. ± gives the standard error. Hit rate of the full screen: of about 1,300 compounds, about 130 (10%) showed an effect of 50% or more. For the sample, strong results were picked, then their nearest neighbours and some compounds at random.
# Test system: Trichoderma virens ATCC 9645
# Assay: growth yield (OD600) with compound + IPBC relative to untreated control; higher = less growth inhibition
# Conditions: compound concentration: 100 uM, IPBC concentration: 200 ng/ml
# Outline: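 A biocide at 200 ng ml^−1 was co-applied to some wells, and library compounds were present in all test wells at 100 μM final. The wells held 100 μl of Trichoderma virens ATCC 9645 spores at 15,000 spores ml^−1 in potato dextrose broth, grown at 30 °C in 96-well plates, with OD600 read at 40 h and 72 h. Results are relative growth against the control without either agent, averaged across duplicate screens.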
SMILES,growth yield (40 h) [%],growth yield (72 h) [%]
COc1cc2ncnc(Nc3ccc(F)c(Cl)c3)c2cc1OCCCN1CCOCC1 [Gefitinib] + CCCCNC(=O)OCC#CI [3-iodo-2-propynyl butylcarbamate (IPBC)],16.4 ± 5.2,10.5 ± 0.63
CN(CCCCCCCCCCN(C)C(=O)Oc1cccc([N+](C)(C)C)c1)C(=O)Oc1cccc([N+](C)(C)C)c1 [Demecarium bromide] + CCCCNC(=O)OCC#CI [3-iodo-2-propynyl butylcarbamate (IPBC)],3.97 ± 0.16,2.73
NS(=O)(=O)c1cc2c(cc1Cl)NC(C(Cl)Cl)NS2(=O)=O (stereo not given) [Trichlormethiazide] + CCCCNC(=O)OCC#CI [3-iodo-2-propynyl butylcarbamate (IPBC)],97.5 ± 16,97.3 ± 12
C[C@@H]1CN([C@H]2CC[C@](C#N)(c3ccc(F)cc3)CC2)CC[C@]1(C(=O)O)c1ccccc1 [Levocabastine hydrochloride] + CCCCNC(=O)OCC#CI [3-iodo-2-propynyl butylcarbamate (IPBC)],118 ± 11,111 ± 7.3
Cc1cc(N)c2ccccc2[n+]1CCCCCCCCCC[n+]1c(C)cc(N)c2ccccc21 [Dequalinium dichloride] + CCCCNC(=O)OCC#CI [3-iodo-2-propynyl butylcarbamate (IPBC)],3.81,2.94
CC(C)(C)NC[C@@H](O)COc1cccc2c1CCCC2=O [(+) -Levobunolol hydrochloride] + CCCCNC(=O)OCC#CI [3-iodo-2-propynyl butylcarbamate (IPBC)],97.8 ± 16,99.1 ± 12
CN(C)C(=O)Oc1cccc([N+](C)(C)C)c1 [Neostigmine bromide] + CCCCNC(=O)OCC#CI [3-iodo-2-propynyl butylcarbamate (IPBC)],83.4 ± 1.1,92.19 ± 0.52
O=c1oc2ccccc2c(O)c1Cc1c(O)c2ccccc2oc1=O [Dicumarol] + CCCCNC(=O)OCC#CI [3-iodo-2-propynyl butylcarbamate (IPBC)],92.3 ± 6.5,93.2 ± 3
COc1ncnc(NS(=O)(=O)c2ccc(N)cc2)c1OC [Sulfadoxine] + CCCCNC(=O)OCC#CI [3-iodo-2-propynyl butylcarbamate (IPBC)],72.6 ± 2.4,84.7 ± 2.7
Cc1[nH]cnc1CN1CCc2c(c3ccccc3n2C)C1=O [Alosetron hydrochloride] + CCCCNC(=O)OCC#CI [3-iodo-2-propynyl butylcarbamate (IPBC)],85.5 ± 1.3,87.89 ± 0.21
Oc1ncnc2[nH]ncc12 [Allopurinol] + CCCCNC(=O)OCC#CI [3-iodo-2-propynyl butylcarbamate (IPBC)],93.4 ± 4.8,94.28 ± 0.32
C#Cc1cccc(Nc2ncnc3cc(OCCOC)c(OCCOC)cc23)c1 [Erlotinib] + CCCCNC(=O)OCC#CI [3-iodo-2-propynyl butylcarbamate (IPBC)],98.2 ± 11,99.3 ± 3
CCc1oc2ccccc2c1C(=O)c1cc(Br)c(O)c(Br)c1 [Benzbromarone] + CCCCNC(=O)OCC#CI [3-iodo-2-propynyl butylcarbamate (IPBC)],43.68 ± 0.16,99.3 ± 8.1
CCN(C)C(=O)Oc1cccc([C@H](C)N(C)C)c1 [Rivastigmine] + CCCCNC(=O)OCC#CI [3-iodo-2-propynyl butylcarbamate (IPBC)],97.1 ± 4,95.1 ± 3.7
C[C@]12C/C(=C/O)C(=O)C[C@@H]1CC[C@@H]1[C@@H]2CC[C@@]2(C)[C@H]1CC[C@]2(C)O [Oxymetholone] + CCCCNC(=O)OCC#CI [3-iodo-2-propynyl butylcarbamate (IPBC)],112 ± 14,105 ± 9.2
CC(C)OC(=O)CCC/C=C\C[C@@H]1[C@@H](CC[C@@H](O)CCc2ccccc2)[C@H](O)C[C@@H]1O [Latanoprost] + CCCCNC(=O)OCC#CI [3-iodo-2-propynyl butylcarbamate (IPBC)],90.5 ± 1.9,93 ± 3.9
CCCCOc1ccc(OCCCN2CCOCC2)cc1 [Pramoxine hydrochloride] + CCCCNC(=O)OCC#CI [3-iodo-2-propynyl butylcarbamate (IPBC)],80.1 ± 2.2,94 ± 3.1
C=C1c2cccc(O)c2C(=O)C2=C(O)[C@]3(O)C(=O)C(C(N)=O)=C(O)[C@@H](N(C)C)[C@@H]3[C@@H](O)[C@H]12 [Methacycline hydrochloride] + CCCCNC(=O)OCC#CI [3-iodo-2-propynyl butylcarbamate (IPBC)],94.2 ± 1.8,93.7 ± 0.94
C[C@]1(Cn2ccnn2)[C@H](C(=O)O)N2C(=O)C[C@H]2S1(=O)=O [Tazobactam] + CCCCNC(=O)OCC#CI [3-iodo-2-propynyl butylcarbamate (IPBC)],84.5 ± 0.95,87.15 ± 0.32
CC(=O)CC(c1ccccc1)c1c(O)c2ccccc2oc1=O (stereo not given) [Warfarin] + CCCCNC(=O)OCC#CI [3-iodo-2-propynyl butylcarbamate (IPBC)],88.5 ± 2.1,93.03 ± 0.1
